Experimental data reported in PubChem BioAssay (EPA / NIEHS).
Active and inactive are the calls of the source. The calls were made as follows: active = hit-call score of the fitted dose curve at least 0.9, where 1 is the maximum; inactive = score below 0.9.

read-out: UDP glucuronosyltransferase (UGT1A6), UGT1A6 (gene 54578); assay: LTEA_HepaRG_UGT1A6: Life Technologies and Expression Analysis (LTEA) Assay for UDP glucuronosyltransferase (UGT1A6) using HepaRG (AID 2283539); conditions: mRNA level, 48 h; actives raise or lower the signal
Experimental: LTEA_HepaRG is a cell based, multiplexed-readout assay that uses HepaRG, a human liver cell line, with measurements taken at 48 hours after chemical dosing on a 96-well plate.LTEA_HepaRG_UGT1A6 is one of 102 assay component(s) measured in the LTEA HepaRG cell culture assay. It is a marker of NR mediated metabolism.Data from the assay component LTEA_HepaRG_UGT1A6 was analyzed into 1 endpoint. This assay endpoint, LTEA_HepaRG_UGT1A6, was analyzed with bidirectional fitting relative to DMSO as the negative control and baseline of activity. Using a type of inducible reporter, measures of mRNA induction for gain or loss-of-signal activity can be used to understand regulation of transcription factor activity. To generalize the intended target to other relatable targets, this assay endpoint is annotated to the transferase intended target family, where the subfamily is glucuronosyltransferase.
A total of 1060 chemcials from the ToxCast library were tested in eight-point concentration-response experiments. Cell culture and cytotoxicity assays were conducted at Thermo Fisher Scientific's Custom Services facility (Madison, WI). A single lot of human HepaRG cells (Thermo Fisher Scientific, Frederick, MD) was used for the cell culture experiments. 96-well format collagen type I coated plates of human HepaRG cells were prepared using established methods. Briefly, cryopreserved HepaRG cells were thawed, plated at a density of approximately 100,000 cells/well in HepaRG Thaw, Plate, and General Purpose media (HPRG770, Thermo Fisher Scientific), and incubated for 48 hours. 0.5% DMSO was selected as vehicle control to balance the requisite need of DMSO in HepaRG cultures to maintain differentiation (for example, baseline metabolism, proportions of hepatocytes vs. cholangiocytes), while enabling further hepatic receptor pathway activation (for example, PXR and CAR) in response to chemical exposure. 48 hours after plating, the culture medium was replaced with HepaRG Serum-Free Incudtion Media. Cells were exposed to each test chemical in duplicate and maintained in CO2 incubators for another 48 hours. Chemical plates were thawed to room temperature and 200x concentrations of treatment groups were prepared. 8-point conentration-reponse curves were made with the highest exposure at 100 uM, followed by half-log dilutions, all in 0.5% DMSO. Each test plate contained variouse controls, induction positive controls (1mM phenobarbital), cytotoxicity positive controls ([…] aflatoxin B1), vehicle controls (0.5% DMSO), and total lysis controls (0.5% DMSO). Cell morphology images were taken using an Essen IncuCyte FLR automated microscope, with six 96-well plates imaged in about 24 minutes. Images were captured and exported and JPEG files. Spent culture media was transfered to black-well plates for the LDH assay, and remaining media was sorted at -80 C for later use. Cells were treated with RLT buffer and frozen until shipped for gene expression analysis. Total RNA was isolated from the cell suspension in 75 uL of Buffer RLT (Qiagen, Germantown, MD 20874) by Quintiles/Expression Analysis (Durham, NC) using a custom isolation procedure. Total RNA from each plate well was transferred to a preamplification plate. Fluidigm's 96.96 Dynamic ArrayTM (Fluidigm, Amsterdam, the Netherlands) technology was used for gene expression analyses by quantitative reverse transcription polymerase chain reaction (qRT-PCR, performed by Quintiles/Expression Analysis, Durham, NC)89. Standard TaqManTM Assays (Applied Biosystems/ThermoFisher Scientific, Foster City, CA) were used to assess the expression of 93 genes selected based on their selectivity and sensitivity to important hepatic receptors known to be modulated by environmental chemicals; importance in human hepatocyte functionality; and hepatotoxicity. […]

For `CCCCC=O`, which outcome is on record?
Its outcome is “inactive”.

For `N=C(N)c1ccc(OCCCCCOc2ccc(C(=N)N)cc2)cc1`, which AC50 is on record?
Its AC50 is 37.8 µM (active).

With `O=C(CCCN1CCC(O)(c2ccc(Cl)cc2)CC1)c1ccc(F)cc1` as the compound, how does the AC50 read?
The AC50 was 76.1 µM (active).

For `CCCCCCCCCCCCOS(=O)(=O)O`, which AC50 is on record?
Its AC50 is 81 µM (active).

`O=C(c1ccccc1)c1ccccc1` was tested. Which outcome did it give?
Its outcome is “inactive”.

How did the outcome turn out when `OCC(CO)(CBr)CBr` was run?
The outcome was “inactive”.

`O=C1NS(=O)(=O)c2ccccc21` was tested. Which outcome did it give?
The outcome was “inactive”.

For `CCCCC(CC)C(=O)O` (stereo unspecified), which outcome is on record?
The outcome was “inactive”.

For `CCCCCCCCCCCCCCC`, which outcome is on record?
The outcome was “inactive”.

How did the outcome turn out when `CCC(C)c1ccccc1O` (stereo unspecified) was run?
The outcome was “inactive”.

Which AC50 does the source give for `CCCCc1oc2ccccc2c1C(=O)c1cc(I)c(OCCN(CC)CC)c(I)c1` here?
The AC50 was 55.5 µM (active).

For `CN(C)CCOC(c1ccccc1)c1ccccc1`, which outcome is on record?
Its outcome is “inactive”.

With `CS(=O)(=O)c1ccc([C@@H](CC2CCCC2)C(=O)Nc2cnccn2)cc1Cl` as the compound, how does the AC50 read?
The AC50 was 89.2 µM (active).

With `Cc1[nH]nc2c1N=C(c1ccccc1Cl)c1cc([N+](=O)[O-])ccc1N2` as the compound, how does the AC50 read?
The AC50 was 86.8 µM (active).

How did the outcome turn out when `CC(=O)Nc1ccc(O)cc1` was run?
The outcome was “inactive”.

With `CN(Cc1cnc2nc(N)nc(N)c2n1)c1ccc(C(=O)N[C@@H](CCC(=O)O)C(=O)O)cc1` as the compound, how does the outcome read?
The outcome was “inactive”.
